The source made the active and inactive calls.

One assay deals with Albumin (Bos taurus) (UniProt P02769). Nature of the assay: compounds binding labelled BSA control protein – biochemical, small-molecule microarray, Alexa647 label, 635/667 nm fluorescence, artefact control for SMM control protein annotation, profiling panel (AID 1118).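 Note: score merges 667 nm emission intensity and signal-to-noise per printed compound spot.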 To be noted: BSA-A647 binding, fluorescence 635 nm, higher = more signal.
The nature of assay [1]: probe aXIP binding to arrayed compounds – biochemical, NeuroSMM set, 635/667 nm fluorescence, primary screen (AID 1119).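 Note: probe is the protein aXip251-270 applied at 1 µg/mL to compound-printed slides; binding of probe to printed compounds measured as 667 nm fluorescence plus signal to noise.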 The note with it: small-molecule microarray, higher = more signal, called active from +8 up or from −8 down.
The nature of assay [2]: probe aNOTCH3 binding on compound microarray – biochemical, small-molecule microarray, 635/667 nm fluorescence, primary screen (AID 1120).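 Note: probe is a biotin-tagged antibody raised against NOTCH3 rather than NOTCH3 protein; score merges spot fluorescence near 667 nm with spot signal to noise.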 To be noted: higher = more signal.
Assay [3] in a line: probe aNOTCH2 binding on compound microarray – biochemical, small-molecule microarray, 635/667 nm fluorescence, primary screen (AID 1121).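 Note: score merges feature fluorescence read at 667 nm with its signal to noise.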 To be noted: higher = more signal.
Assay [4] concerns the target Carbonic anhydrase 2 (Homo sapiens) (UniProt P00918). Put plainly: compounds binding carbonic anhydrase 2 – biochemical, small-molecule microarray, Alexa647-labelled CAII, profiling panel (AID 1122). To be noted: CAII-A647 binding fluorescence, higher = more signal.
Assay [5] can be described thus: COS7 lysate on small-molecule microarray, probe aHis, 635 nm (AID 1123).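 Note: z-score combines 667nm fluorescence intensity with signal-to-noise per printed compound spot.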 To be noted: COS7 cell lysate, fluorescence, higher = more signal.
Assay [6] in a line: probe aLAP1 signal on lysate-treated microarray – cell lysate, small-molecule microarray, COS7 lysate, primary screen (AID 1124).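 Note: lysate comes from COS7 cells expressing LAP1 and is applied at 0.3 µg/mL; score merges spot fluorescence near 667 nm with signal-to-noise over triplicate slides.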 The note with it: probe aLAP1, fluorescence, higher = more signal.
The test system of a further assay is Sam68 (KHDRBS1). Nature of the assay: compounds binding KHDRBS1 protein – biochemical, small-molecule microarray, 635 nm fluorescence, primary screen (AID 1125).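 Note: score merges 667 nm channel intensity with signal to noise over triplicate slides.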 The note with it: higher = more signal.
Assay [7] has as its system Chordin-like protein 2 (CHRDL2). Put plainly: compounds binding chordin-like 2 – biochemical, small-molecule microarray, 635 nm fluorescence, primary screen (AID 1126).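 Note: printed compound slides probed with Chrdl2 protein at 4 µg/mL for 1 h at 4 C; score merges 667 nm emission intensity with signal to noise over three replicate slides.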 To be noted: fluorescence 635 nm, higher = more signal.
Assay [8] has as its target Concanavalin-A (Canavalia ensiformis) (UniProt P02866). Put plainly: compounds binding concanavalin A lectin – biochemical, small-molecule microarray, Alexa647 label, 635 nm, artefact control for SMM control protein annotation, primary screen (AID 1127).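 Note: z combines 667 nm emission intensity with signal-to-noise across three replicate slides.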 To be noted: ConA-A647 binding fluorescence, higher = more signal.
The nature of assay [9]: compounds binding Alexa647 anti-His antibody – biochemical, small-molecule microarray, 635 nm fluorescence, artefact control for SMM control protein annotation, primary screen (AID 1128).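 Note: score merges feature fluorescence with signal-to-noise for each printed compound spot.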 The note with it: higher = more signal.
Assay [10] concerns Human papillomavirus type 1a E7 protein (residues 1-88). Put plainly: HPV1a E7 small-molecule binders, primary screen, biochemical, small-molecule microarray, residues 1-88, 635 nm (AID 1129). To be noted: small-molecule microarray binding, fluorescence 635 nm; higher = more signal.
For assay [11], the target named is Focal adhesion kinase 1 (Homo sapiens) (UniProt Q05397). Nature of the assay: PTK2 protein binding on printed compound slides – biochemical, small-molecule microarray, 635/667 nm fluorescence, BSA, DTT, primary screen (AID 1130).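 Note: composite of spot emission at 667 nm and signal to noise over triplicate slides.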 The note with it: 635 nm fluorescence, higher = more signal.
In assay [12] the test system is Fibrinogen (Alexa647-labelled). Put plainly: Alexa647-fibrinogen binding to printed small molecules – biochemical, small-molecule microarray, 635/667 nm fluorescence, artefact control for SMM control-protein annotation, profiling panel (AID 1131).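 Note: z-score merges 667 nm fluorescence with per-spot signal-to-noise over triplicate slides.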 To be noted: fibrinogen-A647 binding fluorescence, higher = more signal.
The target of assay [13] is Follistatin (Homo sapiens) (UniProt P19883). Nature of the assay: FST protein binding to printed compounds – biochemical, small-molecule microarray, 635/667 nm fluorescence, primary screen (AID 1132). The note with it: 635 nm fluorescence, higher = more signal.
For assay [14], the target named is Fibroblast growth factor 2 (Homo sapiens) (UniProt P09038). Nature of the assay: basic fibroblast growth factor binding to printed compounds – biochemical, small-molecule microarray, 635/667 nm fluorescence, primary screen (AID 1133). To be noted: FGF2, fluorescence 635/667, higher = more signal.
A short description of assay [15]: JC-1 mitochondrial potential readout, lung cancer cells – cell-based, A549, JC-1 fluorescence, basal, 24 h, 100 nL, profiling panel (AID 1138).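 Note: A549 lung adenocarcinoma cells under basal conditions with no added stimulus; test concentration not given here.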 The note with it: higher = more signal.
For the next assay, the system named is Lefty1. Put plainly: Lefty1 protein binding to printed compounds – biochemical, small-molecule microarray, 635/667 nm fluorescence, primary screen (AID 1139). The note with it: fluorescence 635/667, higher = more signal.
Assay [16] has as its system wheat germ agglutinin (Triticum aestivum), Alexa647-labelled. Put plainly: Alexa647-WGA lectin binding to printed small molecules – biochemical, small-molecule microarray, 635/667 nm fluorescence, artefact control for SMM control-protein annotation, profiling panel (AID 1140).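 Note: score merges 667 nm feature emission with signal to noise over triplicate slides.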 The note with it: WGA-A647 binding, 635 nm fluorescence, higher = more signal.
In assay [17] the target is Luciferin 4-monooxygenase (Photinus pyralis) (UniProt P08659). Put plainly: inhibition of purified Photinus pyralis luciferase – biochemical, luminescence, purified enzyme, 2006 set, primary screen (AID 1141).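 Note: cell-free assay with purified firefly luciferase at 100 ng per well in PBS; test concentration not given here.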 To be noted: purified firefly luciferase, SteadyGlo luminescence, 30 min; higher = more signal, called active from +8 up or from −8 down.
Sequence of Luciferin 4-monooxygenase (Photinus pyralis) (P08659 whole entry, looked up): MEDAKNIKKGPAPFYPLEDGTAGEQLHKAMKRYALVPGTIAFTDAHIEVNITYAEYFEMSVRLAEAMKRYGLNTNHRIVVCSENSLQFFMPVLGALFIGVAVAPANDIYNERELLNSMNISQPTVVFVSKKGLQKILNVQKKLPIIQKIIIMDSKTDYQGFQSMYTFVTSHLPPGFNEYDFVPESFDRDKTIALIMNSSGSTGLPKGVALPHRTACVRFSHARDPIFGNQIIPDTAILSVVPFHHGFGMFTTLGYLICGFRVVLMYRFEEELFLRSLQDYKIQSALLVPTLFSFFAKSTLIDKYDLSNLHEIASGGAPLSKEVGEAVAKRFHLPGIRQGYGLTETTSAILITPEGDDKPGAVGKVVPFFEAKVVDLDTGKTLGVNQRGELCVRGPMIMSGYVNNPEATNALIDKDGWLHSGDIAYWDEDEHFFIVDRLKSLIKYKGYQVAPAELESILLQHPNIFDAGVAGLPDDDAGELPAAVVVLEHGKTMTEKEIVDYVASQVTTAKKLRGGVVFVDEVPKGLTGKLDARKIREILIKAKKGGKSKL

Sequence of Follistatin (Homo sapiens) (P19883 whole entry, looked up): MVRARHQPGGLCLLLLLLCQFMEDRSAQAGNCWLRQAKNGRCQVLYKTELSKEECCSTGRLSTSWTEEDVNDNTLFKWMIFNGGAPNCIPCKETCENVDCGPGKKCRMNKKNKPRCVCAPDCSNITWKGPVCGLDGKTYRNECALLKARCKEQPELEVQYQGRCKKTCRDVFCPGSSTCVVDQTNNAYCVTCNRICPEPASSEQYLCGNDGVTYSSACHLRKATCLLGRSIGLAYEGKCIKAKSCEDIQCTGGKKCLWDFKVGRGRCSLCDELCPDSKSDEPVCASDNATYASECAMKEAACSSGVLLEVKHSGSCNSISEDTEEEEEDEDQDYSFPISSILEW
Sequence of Albumin (Bos taurus) (P02769 whole entry, looked up): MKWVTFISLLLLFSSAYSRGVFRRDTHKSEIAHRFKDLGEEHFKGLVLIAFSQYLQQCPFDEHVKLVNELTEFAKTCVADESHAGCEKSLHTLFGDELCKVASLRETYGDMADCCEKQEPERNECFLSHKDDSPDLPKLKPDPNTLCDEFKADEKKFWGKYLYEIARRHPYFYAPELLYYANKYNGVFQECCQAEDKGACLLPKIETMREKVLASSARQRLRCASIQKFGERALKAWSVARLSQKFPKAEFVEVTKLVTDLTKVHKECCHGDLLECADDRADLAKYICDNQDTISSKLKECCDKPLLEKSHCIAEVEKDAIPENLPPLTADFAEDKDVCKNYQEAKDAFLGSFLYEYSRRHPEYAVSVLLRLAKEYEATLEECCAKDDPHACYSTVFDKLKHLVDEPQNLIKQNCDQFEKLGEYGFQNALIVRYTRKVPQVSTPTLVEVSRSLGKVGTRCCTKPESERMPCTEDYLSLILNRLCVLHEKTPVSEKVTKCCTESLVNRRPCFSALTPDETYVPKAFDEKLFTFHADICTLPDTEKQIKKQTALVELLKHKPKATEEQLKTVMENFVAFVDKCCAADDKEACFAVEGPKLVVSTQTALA
Sequence of Focal adhesion kinase 1 (Homo sapiens) (Q05397 whole entry, looked up): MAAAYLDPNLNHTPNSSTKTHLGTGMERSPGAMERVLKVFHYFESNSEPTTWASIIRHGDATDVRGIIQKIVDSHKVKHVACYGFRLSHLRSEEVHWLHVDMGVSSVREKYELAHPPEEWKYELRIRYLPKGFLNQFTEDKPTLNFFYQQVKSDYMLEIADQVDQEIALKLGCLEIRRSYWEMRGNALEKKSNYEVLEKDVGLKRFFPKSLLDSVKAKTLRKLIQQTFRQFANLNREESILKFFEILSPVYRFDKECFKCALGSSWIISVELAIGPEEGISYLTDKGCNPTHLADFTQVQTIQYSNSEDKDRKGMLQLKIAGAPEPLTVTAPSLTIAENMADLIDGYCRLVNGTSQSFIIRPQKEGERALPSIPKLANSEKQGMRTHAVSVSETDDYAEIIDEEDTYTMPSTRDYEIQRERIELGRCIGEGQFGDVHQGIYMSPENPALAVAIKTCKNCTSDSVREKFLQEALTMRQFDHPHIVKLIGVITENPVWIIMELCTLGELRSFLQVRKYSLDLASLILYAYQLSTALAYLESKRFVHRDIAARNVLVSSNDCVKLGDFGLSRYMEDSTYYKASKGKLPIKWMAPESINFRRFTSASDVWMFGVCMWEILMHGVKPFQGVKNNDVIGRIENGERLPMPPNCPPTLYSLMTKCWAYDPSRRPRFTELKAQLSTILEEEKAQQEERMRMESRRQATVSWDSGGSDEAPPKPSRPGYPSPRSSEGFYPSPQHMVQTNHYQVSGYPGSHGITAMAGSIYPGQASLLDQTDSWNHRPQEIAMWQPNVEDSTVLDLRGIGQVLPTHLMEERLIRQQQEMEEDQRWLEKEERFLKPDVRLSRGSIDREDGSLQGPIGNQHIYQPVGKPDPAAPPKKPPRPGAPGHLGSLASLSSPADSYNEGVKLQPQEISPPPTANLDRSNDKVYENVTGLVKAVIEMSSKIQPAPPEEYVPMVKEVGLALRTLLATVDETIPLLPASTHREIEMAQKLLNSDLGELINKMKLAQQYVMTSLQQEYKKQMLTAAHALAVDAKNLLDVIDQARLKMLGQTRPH
Sequence of Concanavalin-A (Canavalia ensiformis) (P02866 whole entry, looked up): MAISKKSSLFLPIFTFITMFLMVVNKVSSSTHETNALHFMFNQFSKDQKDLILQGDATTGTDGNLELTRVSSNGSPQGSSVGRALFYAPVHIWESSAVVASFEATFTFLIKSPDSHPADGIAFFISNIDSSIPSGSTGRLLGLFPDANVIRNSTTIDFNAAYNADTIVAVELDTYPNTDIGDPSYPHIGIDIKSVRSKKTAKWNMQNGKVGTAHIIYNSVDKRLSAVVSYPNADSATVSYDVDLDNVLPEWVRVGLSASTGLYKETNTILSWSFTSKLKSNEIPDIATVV
Sequence of Fibroblast growth factor 2 (Homo sapiens) (P09038 whole entry, looked up): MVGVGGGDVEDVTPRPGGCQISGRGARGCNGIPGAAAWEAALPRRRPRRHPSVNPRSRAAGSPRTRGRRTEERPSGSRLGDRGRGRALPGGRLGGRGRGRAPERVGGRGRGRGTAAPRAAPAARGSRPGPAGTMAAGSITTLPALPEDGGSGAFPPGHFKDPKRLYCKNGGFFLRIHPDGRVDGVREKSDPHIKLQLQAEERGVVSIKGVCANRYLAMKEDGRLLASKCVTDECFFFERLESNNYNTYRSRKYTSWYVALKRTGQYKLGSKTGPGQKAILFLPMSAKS

As to `COc1ccc([Si](C)(C)[C@H]2[C@H](CC(=O)N(CCO)Cc3ccccc3)O[C@@]3(C(=O)N(c4ccccc4)c4ccccc43)[C@@H]2C)cc1`, the composite z-score with Albumin (Bos taurus) was 0.504; in [2], 0.123; in assay [3], -0.117; in assay [4] it was 0.34; in assay [5], 0.66; in assay [6], 0.264. Further, the composite z-score was 1.2 in the assay on Sam68 (KHDRBS1); 1.19 in [7]; 1.06 in assay [8]; 1.2 in assay [9]; 1.11 in [10]; 0.207 in assay [11]. Further, the composite z-score in assay [12] is 0.743; in assay [13], 1.1; in [14] it was 0.679; in the assay with Lefty1, 0.83; in assay [16], 0.135. Besides, the composite Z-score in [1] was 0.308 (inactive). Besides, the z-score in assay [15] was -0.23; in assay [17] it was -0.429 (inactive).
Regarding `COC(=O)[C@]1(Cc2ccccc2N=[N+]=[N-])N=C(c2ccc(OCCCO)cc2)O[C@@H]1c1ccccc1CN=[N+]=[N-]`, the composite z-score with Albumin (Bos taurus) was -0.836; in assay [2], 0.169; in assay [3] it was -0.0439; in [4], 0.483; in [5], 1.36; in [6], -0.0388. Moreover, the composite z-score in the assay with Sam68 (KHDRBS1) was 1.27; in assay [7], 0.232; in assay [8], 0.844; in [9] it was 0.335; in [10], 1.12; in assay [11], 2.02. Moreover, the composite z-score was 0.206 in assay [12]; 1.07 in assay [13]; 1.38 in [14]; 0.182 with Lefty1; 0.0031 in [16]. Moreover, the composite Z-score in assay [1] was 0.636 (inactive). Also, the z-score was -0.199 in [15] and -0.232 (inactive) in [17].
In the case of `COCCOC(=O)N1C(=O)[C@@]2(c3cc(C#CCC(C(=O)OC)C(=O)OC)ccc31)[C@H](C(=O)N1CCc3cc(OC)c(OC)cc3C1)[C@H]1C(=O)O[C@H](c3ccccc3)[C@H](c3ccccc3)N1[C@@H]2c1ccccc1OCCO`, the composite z-score with Albumin (Bos taurus) was 0.329; in assay [2] it was 0.182; in [3] it was -0.106; in [4] it was 0.401; in assay [5], 0.977; in assay [6] it was 0.75. Besides, the composite z-score came out at 1.3 with Sam68 (KHDRBS1); 0.854 in assay [7]; 1.14 in [8]; 0.258 in assay [9]; 1.2 in assay [10]; 0.673 in assay [11]. Moreover, the composite z-score in assay [12] came to 0.698; in assay [13], 1.42; in [14], 1.6; with Lefty1 it was 1.61; in [16] it was 0.281. Also, the composite Z-score in assay [1] was -0.331 (inactive). The z-score in assay [15] is -1.28; in assay [17], 0.888 (inactive).
As to `O=C1O[C@H](c2ccccc2)[C@H](c2ccccc2)N2[C@H]1[C@@H](C(=O)O)[C@]1(C(=O)Nc3ccc(C#CC4(O)CCCCCC4)cc31)[C@H]2c1ccccc1OCCO`, the composite z-score with Albumin (Bos taurus) is 0.9; in assay [2], 0.451; in assay [3], 0.0979; in assay [4], 0.487; in assay [5] it was 1.27; in assay [6] it was 0.774. The composite z-score with Sam68 (KHDRBS1) was 1.32; in assay [7], 0.0298; in [8] it was 1.14; in [9] it was 1.16; in assay [10], 1.23; in assay [11] it was 0.854. Besides, the composite z-score in [12] stood at 0.924; in assay [13], 0.729; in assay [14], 0.435; in the assay on Lefty1 it was 0.664; in assay [16], 1.25. Moreover, the composite Z-score in [1] is 0.0463 (inactive). The z-score in assay [15] was 0.833; in [17], -3.82 (inactive).
With `CC(C)C[C@@H]1NC(=O)[C@H]2C[C@@H](C(=O)O)[C@@H](c3cccc(OCCO)c3)N2C1=O`, the composite z-score was -0.371 with Albumin (Bos taurus); -0.0014 in assay [2]; -0.0761 in assay [3]; 0.265 in assay [4]; 1.38 in assay [5]; 0.327 in assay [6]. Further, the composite z-score in the assay with Sam68 (KHDRBS1) turned out to be 0.531; in assay [7], 1.12; in [8] it was 0.587; in assay [9], 1.49; in [10] it was 0.0559; in assay [11], 0.119. The composite z-score was 0.267 in [12]; 1.3 in [13]; 1.66 in [14]; 0.797 with Lefty1; 0.325 in assay [16]. The composite Z-score in assay [1] was -0.12 (inactive). In addition, the z-score was 0.951 in assay [15] and -1.07 (inactive) in assay [17].
On to `CC(C)(C)OC(=O)CC[C@@]1(C(N)=O)N=C(c2ccc(OCCCO)cc2)O[C@@H]1c1ccccc1CN=[N+]=[N-]`, for which the composite z-score came out at 0.818 with Albumin (Bos taurus); 0.651 in assay [2]; 0.27 in assay [3]; 0.876 in assay [4]; 3.13 in [5]; 1.12 in [6]. In addition, the composite z-score in the assay with Sam68 (KHDRBS1) was found to be 0.914; in assay [7], 0.312; in [8], 0.933; in [9], 3.46; in [10], 1.13; in assay [11] it was 0.177. In addition, the composite z-score in [12] is 0.524; in assay [13], 1.34; in [14], 1.34; in the assay on Lefty1, -0.721; in assay [16], 0.68. For the same compound, the composite Z-score in assay [1] was -0.0657 (inactive). Also, the figures for the z-score in assay [15] and in assay [17] were -0.332 and -1.79 (inactive), respectively.

For the origin of these results see PubChem BioAssay.
